Assay outcomes: PubChem, National Center for Advancing Translational Sciences (NCATS)
Marburg entry inh – Marburg virus entry inhibition; 300,000 compounds, 1.8% hits; Potency, µM (series often up to 37.8 µM), without a hit: top-dose activity change, negative = inhibition, most hits filed as inhibitors; Marburg virus pseudotyped entry inhibition, cell reporter; AID 540276; calls by dose curve; tested in HEK293 cells; also: potency is read from the fitted curve at half-maximal effect
Pf growth 96h – P. falciparum growth inhibition at 96 hour, primary screen for plastid delayed-death inhibitors; P. falciparum luciferase reporter growth, 96 h; Potency, µM (highest dose often 28.7 µM), for the others: at the highest dose activity change, negative = inhibition, most hits filed as inhibitors; 320,000 compounds, 6.9% hits; also: potency is read from the fitted curve at half-maximal effect
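Luminescence readout: decreased luciferase signal marks inhibited growth of reporter-expressing P. falciparum in infected red cells (2% hematocrit, 0.05% parasitemia final), exposed to compound two generations (96 h, 37 C, 5% CO2).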
Pf growth 48h – P. falciparum growth inhibition at 48 hours (one generation). P. falciparum luciferase growth in erythrocytes, 48 h. Potency, µM (titrated, usually from 28.7 µM), for inactives: at the highest dose activity change, negative = inhibition, hits mostly inhibitors. AID 504832. 310,000 compounds, 5.9% hits; also: potency is read from the fitted curve at half-maximal effect
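Parasite viability was followed by luminescence of a genomically integrated firefly luciferase. Cultures held 0.1% parasitemia at 2% hematocrit (final), incubated under 5% CO2 at 37 C.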
LASV entry inh – inhibitors of Lassa virus binding or cell entry. Potency, µM (top dose mostly 37.9 µM), inactives show top-dose activity change, negative = inhibition, most hits filed as inhibitors. Lassa virus pseudotype entry inhibition, cell reporter. 300,000 compounds, 1.2% hits. AID 540256; calls by dose curve; tested in HEK293 cells; also: potency is read from the fitted curve at half-maximal effect; nearly all actives have a fitted effect of over 50% in size
HCV inh – blocks hepatitis C virus; Huh7.5.1 HCVcc-Cre infection, luciferase reporter, 44 h; AID 651820; 340,000 compounds, 3.4% hits; Potency, µM (series often up to 41.8 µM), for inactives: top-dose activity change, negative = inhibition, most hits filed as inhibitors; also: potency is read from the fitted curve at half-maximal effect
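Seed cells (1,000/well) for 4 h; treat with compound and infect with HCVcc-Cre, moi about 0.5. Incubate 44 h, then detect luciferase activity.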
HCMV inh – inhibitors of human cytomegalovirus; activity change, negative = inhibition, % at 57.5 µM; 410,000 compounds, 4.5% hits; HFF cells, HCMV-luciferase reporter, 72 h; active compounds read low; AID 1259415; in the data active = activity change below about -60%; inconclusive = no clear call, values can overlap the other calls; inactive = above about -39%
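Two-dose cell screen: HFF monolayers treated with compounds and infected with luciferase-expressing HCMV at 1 PFU/cell, 72 h at 37C, then lysed for luciferase measurement.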
* marks the source's active call; other numbers are inactive results; ? = inconclusive; / = not tested or not shown; [ ] = another dose, or the depositor's remark. Sampled rows, rich in hits. Any-hit rate of the full collection: about 14%. Unless noted, calls follow the shape of the dose curve; as a rule, active = well fitted inhibition curve with a large enough effect; inconclusive = small, poorly fitted or top-dose-only effect, or another doubt; inactive = no such curve, though single readings can be large or run the other way. % is scaled to controls: 0 for no effect and ±100 for the full control effect.

SMILES	Marburg entry inh	Pf growth 96h	Pf growth 48h	LASV entry inh	HCV inh	HCMV inh
Cc1cccc(N2CCN(C(=O)CC(NC(=O)c3ccccc3)c3ccccc3)CC2C)c1 (stereo not drawn)	?	?	?	?	-28%	-66*
CCOc1cccc2sc(N3CCN(C(=O)c4ccc5ncsc5c4)CC3)nc12	?	12µM*	?	18%	?	-10
CC1(C)C2CCC(CN=C(N)CSS(=O)(=O)O)C1C2 (stereo not drawn)	/	/	/	/	/	-38
CCCCCCCCSc1nnc(CSc2nc3nc(C)cc(C)n3n2)o1	?	?	12µM*	-21%	?	7
Cc1c(Cl)cccc1NC(=O)C1CCCN(S(C)(=O)=O)C1 (stereo not drawn)	/	-11%	?	/	17%	48
O=C(Nc1nc2ccc(F)cc2s1)c1ccccn1	?	-71%	-63%	?	?	-98*
CCN1C[C@@]2(COC)C3[C@@H](OC)C4[C@@H]1C3([C@@H]1C[C@@]3(O)[C@H](OC(=O)c5ccccc5)[C@@H]1[C@]4(OC(C)=O)[C@@H](O)[C@@H]3OC)[C@H](OC)C[C@H]2O	1%	/	/	/	/	/
CCCNC(=O)C1CC(c2cccc(F)c2)=NO1 (stereo not drawn)	/	78%	58%	/	13%	-10
Cc1ccc(S(=O)(=O)N2CCCCC2)cc1NC(=O)CN1CCCC1c1cccs1 (stereo not drawn)	/	/	/	/	/	-13
CCN(CC)CCOC(=O)c1ccc(NC(=O)c2nn(-c3ccc(C)cc3)c(=O)c3c2c2ccccc2n3C)cc1	?	/	/	-6%[46.1 µM]	/	-100*
O=C(O)c1cn(-c2ccc(F)cc2)c2cc(N3CCNCC3)c(F)cc2c1=O	/	3.4µM*	?	/	-11%	-1
Cc1ccc(-n2c(-c3ccccc3)n[nH]c2=S)c(C)c1	/	13µM*	-13%	/	17%	-17
O=C(COc1ccc(F)cc1)NCc1ccc2c(c1)CCN2C(=O)c1ccccc1	/	/	/	?	/	0
CCn1c(SCC(=O)c2c(N)n(C3CC3)c(=O)[nH]c2=O)nnc1-c1ccoc1C	/	?	?	/	7%	-2
Cc1ccc(C(=O)N/C(=C\c2ccco2)C(=O)NCCN2CCCCC2)cc1C	-30%[46.1 µM]	1%	12%	/	?	-38
CC1=C(/C=C/C(C)=C/C=C/C(C)=C/CO)C(C)(C)CCC1	/	11µM*	?	/	-11%	/
CCOc1ccc(Nc2oc(-c3ccc(COc4ccccc4C)o3)nc2C#N)cc1	3%[46.1 µM]	/	/	3%[46.1 µM]	/	-71*
O=C(O)c1cccc(Cn2cc(Cl)cn2)c1	13%	25%	11%	13%	18%	32
CCOC(=O)C1(CCOc2ccccc2)CCN(Cc2cccc3c2OCO3)CC1	?	-1%	?	?	10µM*	-38
O=C(Nc1ccc(F)cc1)Nc1ccc2c(c1)CCC2	4%[46.1 µM]	178%	3%	9%[46.1 µM]	0%	72
C=CCOC(=O)N[C@@H](c1cccc(OC)c1)[C@@H](C)C=CCC(=O)O	7%[14.2 µM]	/	/	/	/	/
CCOC(=O)c1c(NC(=O)COC(=O)Cc2n[nH]c(=O)c3ccccc23)sc(C(=O)N(C)C)c1C	2%	2%	-4%	9%	?	27
CCCS(=O)(=O)NC(=O)C1(C)CCN(C(=O)c2cc(-c3cccs3)oc2C)C1 (stereo not drawn)	/	/	/	/	/	20
COc1cccc(COC(=O)C2CC(=O)N(Cc3ccccc3)C2)c1OC (stereo not drawn)	/	/	/	/	/	-30
Cc1cc2c(cc1C)CSC(c1ccc3ccccc3c1O)SC2	3.7µM*	?	9.3µM*	?	-14%	15
SMILES	Marburg entry inh	Pf growth 96h	Pf growth 48h	LASV entry inh	HCV inh	HCMV inh
COc1ccc(C(=O)NC2CCN(S(=O)(=O)c3ccccc3F)CC2)cc1	/	-13%	10µM*	/	-14%	4
CCOc1ccccc1C(=O)N(Cc1ccc(N(C)C)cc1)CC1CCCO1 (stereo not drawn)	10%[46.1 µM]	/	/	-13%[46.1 µM]	/	?
Cc1nn(C(C)C(=O)NC2CC2)c(=O)c2nn(-c3ccccc3)c(C)c12 (stereo not drawn)	8%[46.1 µM]	?	7%	51%[46.1 µM]	18%	7
O=C(c1ccco1)N1CCN(C(=S)Nc2cccc([N+](=O)[O-])c2)CC1	?	13%	17%	?	-18%	-69*
Cc1cc2cc(C(c3nnnn3C(C)(C)C)N(Cc3ccco3)CC3CCCO3)c(=O)[nH]c2cc1C (stereo not drawn)	?	?	?	-4%	-24%	-18
CCOc1ccccc1CNC(=O)c1ccc2nc(CCc3ccccc3)oc2c1	/	/	/	-7%[46.1 µM]	/	8
Cc1ccc(C(=O)Nc2ccc(N3CCN(C(=O)c4ccco4)CC3)cc2)c(Cl)c1	-6%[46.1 µM]	9%	13µM*	?	11µM*	-32
Cc1cccc(C)c1OCc1cc(=O)n2c3c(sc2n1)CCCC3	-8%[46.1 µM]	/	/	-24%[46.1 µM]	/	-13
O=C(Nc1cc2c3c(c1)CC(=O)N3CCC2)c1ccccc1Br	2%	49%	-11%	-4%	10µM*	-11
Cc1cccc(C)c1NC(=O)COC(=O)c1c2c(nc3ccccc13)/C(=C\c1ccc3c(c1)OCO3)CCC2	-8%	?	8.3µM*	?	-25%	?
CCOc1ccc(C2C(C#N)=C(N)Oc3cc(C)n(CCN(C)C)c(=O)c32)cc1OCC (stereo not drawn)	5%	12µM*	5%	-6%	10%	-1
CCN(CC)c1ccc(NC(=O)c2ccc(=O)[nH]c2)cc1S(=O)(=O)Nc1ccccc1OC	?	6.6µM*	10µM*	-29%[46.1 µM]	22µM*	9
